# Results taken from PubChem BioAssay AID1347426 (Functional Genomics Laboratory (NCATS/FGL), 2020).
# Screen size: about 31,000 sequences; about 1,400 (4.5%) were called active.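 Rule for the calls: active = median seed-adjusted z-score above 1 or below -1; inactive = the rest.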 Many of the other results were omitted from the sample, so actives are more common in it than they were.
# Assay: Novel Modifiers of Survival Motor Neuron (SMN) Protein: Gene Identification via Genome-wide siRNA Screen;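 note: luminescence tracks full-length SMN protein made from the SMN2 reporter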
# Conditions: HEK293T SMN2-luciferase reporter, siRNA knockdown, 72 h; actives lie on both sides
# In short: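 HEK293T cells stably expressing an SMN2 splicing/cDNA-luciferase reporter were reverse-transfected with a druggable-genome siRNA library and read by luminescence at 72 hours; hits defined by MAD score above 1.0 or below -1.0.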
row,Sequence,median seed-adjusted z-score
1,GGACGAUCACUGUUGUGCATT against RBM22,0.0259 (inactive)
2,GGUUUUUCCGCCAACUAGATT against CAPS,-1.25 (active)
3,CAGUGAGGUGAAACAAAUATT against DNAJC8,-1.62 (active)
4,GCUGAUGCAUUGCUCAUUATT against CCT6A,-0.286 (inactive)
5,GGAUCUGCACAGUCUUCUATT against PSKH2,0.0439 (inactive)
6,GGAUAAUAAGGAUCUAUUUTT against CPNE3,0.109 (inactive)
7,ACAGUGUGGUUCUUCAUUUTT against C1QL3,-0.276 (inactive)
8,GGUUCUCAGGAGCACCAGATT against OASL,1.02 (active)
9,GGCUAUUAACCGAAGCAAATT against TSPAN31,-1.13 (active)
10,GGAUAUCACAGAAGGAUAUTT against ANXA4,-0.0932 (inactive)
11,GCAACGAUCACCUAAAUUATT against NOP2,1.15 (active)
12,GGAUGGUCUUUUAGUAAGATT against CBR4,-0.66 (inactive)
13,GGCUGUAUGAGCACCGUUATT against TGIF1,0.303 (inactive)
14,GAAUCUGUCUUAGAUCUCATT against PRDM2,1.12 (active)
15,AGAUGAGAACUCUAAGCAATT against CHRM2,0.053 (inactive)
16,CAACUGAUGAGUAUCUAGATT against MRCL3,-0.00909 (inactive)
17,GAGUUAAGGAGGUAGAUGATT against SNX5,-0.141 (inactive)
18,CGGUUGGAGUUGGAUGACATT against TRIB3,0.00635 (inactive)
19,AAACAUUAUUUACCAUUCATT against ZNF439,-0.26 (inactive)
20,GAGUGGAAGUUAUCUGUCATT against WBSCR22,-0.21 (inactive)
21,AGAACAACGUGAAGGCACATT against TNPO2,0.0785 (inactive)
22,GCUACUUCUCAGUUGCUAATT against NDST4,0.426 (inactive)
23,GAAGGAGCAGGAUUACCAATT against TMED4,-0.895 (inactive)

row,Sequence,median seed-adjusted z-score
1,GCACUGUGCUCGGAAGUUATT against GLS2,-0.793 (inactive)
2,GGAAGUACGUUCCAUACAATT against GALNT17,0.392 (inactive)
3,GCCUGGAUGCUAAUCAAGATT against S100A12,0.346 (inactive)
4,CGCUGAUUUUCGAGUGUAATT against EHMT2,0.295 (inactive)
5,GCAUGAGUGCUAUCAGAUATT against PIPOX,1.06 (active)
6,CAUCCAUGGUUAAGUCAUATT against PTK6,-0.295 (inactive)
7,GCUUUGAAACUACAGAUGATT against HNRNPA3,0.915 (inactive)
8,AAAAGAACGAGGAAGUUAUTT against CACNG2,0.00759 (inactive)
9,AGAACAAAGACCUAAUGGATT against TNNT3,-0.293 (inactive)
10,GGGAGAUUCUCCAACUAAATT against SR140,1.16 (active)
11,CGGAAGGUAGUAAACCUUUTT against AMY1A,0.272 (inactive)
12,CAGUGUAUCUGAACCUAUUTT against EFTUD1,-1.39 (active)
13,GGAGGCUUCUUUAUGAAUUTT against FXYD4,-0.0447 (inactive)
14,GCAUCGCCCUGAUGAGUAATT against ADCY7,-0.0202 (inactive)
15,GGAUUUUAUUCUUCACCGUTT against RBMS3,0.0976 (inactive)
16,CAGUGUAAUUAGGCAACUATT against MYO3A,0.0776 (inactive)
17,GGAUGAGAAGAGACGUAGATT against DNMT1,0.185 (inactive)
18,GCUGAAUAUCUACACGGAATT against SLCO4A1,-0.0802 (inactive)
19,UCCCGGGAAUUAAAACUUATT against EPHA6,0.0445 (inactive)
20,GCUGGUACAUGACAUCCGATT against GGT7,0.135 (inactive)
21,CGACACCGGAUAAACCAAATT against HES1,-0.262 (inactive)
22,GGUUAUAUACCACCUUAUATT against QRSL1,-0.539 (inactive)
23,GAACUAAUCAGGAAGCUUATT against DHX40,-0.75 (inactive)

row,Sequence,median seed-adjusted z-score
1,CAAGCUGUCUAAGUCCAAATT against NOVA1,-0.486 (inactive)
2,GAACCACAAGGAGAAGUUUTT against PSMC3,-0.701 (inactive)
3,GAAGCGCAGUCACCUGAAATT against PROC,-0.228 (inactive)
4,GGUCAUGGAUGUGCACGAUTT against KRT14,-0.127 (inactive)
5,GUAACAACAAAUACUCAUATT against KCTD10,-0.506 (inactive)
6,UUCUCUCCCUAAUAAAAAUTT against AVPR2,-0.262 (inactive)
7,CAUCAAAACUUGGAGAGCATT against FN3K,-0.508 (inactive)
8,GCGUGUAAAUUCUACUGCATT against RB1,0.49 (inactive)
9,CCAUCUCGACUGACAAGAATT against TNNI3K,-0.178 (inactive)
10,AAAAGAGACUGAUCAUCCATT against NR2F6,-0.681 (inactive)
11,GGUACCAACAAAUACGAUATT against INPP5J,0.223 (inactive)
12,GAAAUGUACCCUCCAGAAATT against CCNB1,0.163 (inactive)
13,GCAUGAACAUUACGGAUAUTT against CARS,0 (inactive)
14,CUCCGUAUCAUAGAUGUAATT against PCDHB3,0.304 (inactive)
15,CGAAAGAGGCAAAUAUGAATT against CBX3,-0.893 (inactive)
16,CAAUGGUCCAAGUCUAACATT against EEF1E1,-1.45 (active)
17,AAGUCUCAUUCGUGGUUGATT against ST6GALNAC6,0.367 (inactive)
18,CCUAUUCACUUUACACUGUTT against AKR7A2,0.192 (inactive)
19,CAUCUACUGUCAUUAACCATT against ITIH5,-0.289 (inactive)
20,CAACGAUGCUAGAAGAAUUTT against PCOLCE2,-1.15 (active)
21,CUCCUUCCCGGAUGAUUUATT against KLF17,-0.131 (inactive)
22,GAACAUUGUUUGUAAGGCUTT against SUOX,-0.0649 (inactive)
23,CAUCCAGCCCUUAUACAAATT against RBM24,0.0471 (inactive)
